This note sets out measurements from PubChem BioAssay AID463075 (University of Pittsburgh Molecular Library Screening Center, 2010).

The structures appear in SMILES notation. Screen size: about 220,000 compounds; about 150 (0.068%) were called active. This is one part of a sample in which actives are shown more often than they occur. A number with no mark means an inactive call.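 The calls were made as follows: active = activation, meaning protection from cell death, of at least 50% relative to plate controls; inactive = activation below 50%.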

This assay is described as follows: rescue of FADD-deficient Jurkat cells from TNF-alpha death – single concentration, primary screen (AID 463075).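 Also: necroptosis triggered by 40 ng/mL TNF-alpha added together with compound.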 The note with it: Jurkat FADD-/- TNF necroptosis rescue, ATP luminescence, 24 h; at 10 µM; active compounds read high; 0 = TNF only, 100 = no-TNF cells.
As to `CC(C)N(C(=O)Cn1cc(SCC(=O)N2CCCC2)c2ccccc21)C(C)C`, the activation (protection from cell death) was 1.35%.
Turning to `CCC1CO/C(=C(\C(=C(Cl)Cl)N2CCOCC2)[N+](=O)[O-])N1` (configuration not stated), the activation (protection from cell death) was 0.241%.
With `Cc1cccc(N2CCN(C(=O)/C=C/c3ccco3)CC2)c1C`, the activation (protection from cell death) is -4.02%.
On to `O=[N+]([O-])c1ccc(N/N=C2/CCCCC2c2ccccn2)c([N+](=O)[O-])c1` (configuration not stated), for which the activation (protection from cell death) was 2.74%.
Then `C/C(=N\N=C(N)N)c1ccc(Cl)cc1`, with 2.76%.
The same measure for `O=C(Nc1ccccc1-c1ccccc1)c1cccs1`: -1.99%; for `NS(=O)(=O)c1ccc(NC(=S)NC(=O)c2cccc(Br)c2)cc1`: -0.737%; for `CCc1cccc(CC)c1NC(=S)Nc1ccc2cn[nH]c2c1`: -5.25%.
Then `CCOC(=O)/C(=N\Nc1cc(Cl)ccc1Cl)N1CCN(C)CC1`, with 7.63%; and `O=C(Cc1c(F)cccc1Cl)Nc1ncc([N+](=O)[O-])s1`, with 59.9% (active); and `C[C@@H]1C[C@@H]2O[C@H]2/C=C\C=C\C(=O)Cc2c(Cl)c(O)cc(O)c2C(=O)O1`, with 36.6%.
For the molecule `Cc1cc(C(=O)COC(=O)C2CC2)c(C)n1-c1ccc(F)cc1`, the activation (protection from cell death) was -0.153%.
Then `COc1cc(OC)cc(-c2cc3nc(C4CCN(C(=O)OC(C)(C)C)CC4)cc(=O)n3[nH]2)c1`, with 1.03%.
In the case of `C=CCNC(=O)c1sc(SC)cc1-c1ccc(Cl)cc1`, the activation (protection from cell death) is -2.68%.
Take `COc1cc(OC)cc(/C(N)=N/O)c1`: the activation (protection from cell death) is 4.62%.
Then `CN1C(C)(C)CC(NC(=O)CCC(=O)NC2CC(C)(C)N(C)C(C)(C)C2)CC1(C)C`, with 0.679%; and `C/C(CC(C)C)=N\Oc1nc(C)cc(C)n1`, with 1.02%; and `Cc1cc([N+](=O)[O-])nn1CCCC(=O)Nc1cccnc1Cl`, with 0.812%.
The same measure for `CC(C)CCN1NC2(CCC(C)CC2)NC1=S` (configuration not stated): -1.55%; for `CCCC(=O)n1nc(NCc2ccc(OC)cc2)nc1NCc1ccc(OC)cc1`: 2.21%.
The same measure for `COc1ccc(-n2c(C)nc3c(cnn3-c3ccccc3)c2=O)cc1`: -4.93%; for `COc1ccc(Cl)cc1NC(=O)[C@@H]1CCCN1C(=O)c1cccs1`: 2.67%.
On to `CCCN(CC(=O)Nc1ccc(C(N)=O)cc1)CC(=O)Nc1ccccc1C`, for which the activation (protection from cell death) was 8.38%.
In the case of `O=C(c1ccc(S(=O)(=O)c2ccccc2)cc1)N1CCCCCC1`, the activation (protection from cell death) was 1.36%.
The same measure for `CCOc1cccc(C(=O)Nc2cnn(Cc3ccccc3)c2)c1`: -1.07%.
For the molecule `COc1ccccc1CNC(=O)CN1CCC(n2cnc3cc(F)ccc32)CC1`, the activation (protection from cell death) was 4.48%.
For the molecule `CCOc1ccc(NC(=O)C2CC(=O)N=C(N)S2)cc1` (configuration not stated), the activation (protection from cell death) is 0.442%.
The same measure for `O=C(COC(=O)Cc1ccc(Br)cc1)Nc1c(F)c(F)c(F)c(F)c1F`: -0.784%; for `Cc1nnc(NCCO)c2ccccc12`: 2%.
The same measure for `CCCc1cc(=S)n2c([nH]c3ccccc32)c1C#N`: -1.86%; for `CNC(=O)c1nnc(Cc2ccc(Cl)cc2)o1`: 5.11%.
On to `CC(=O)Nc1ccn(Cc2c(F)cccc2Cl)n1`, for which the activation (protection from cell death) is 88% (active).
With `CC(C)(C)C(=O)N1CCC[C@@]1(CO)C(=O)O`, the activation (protection from cell death) was 1.03%.
Then `CC(C)c1nc(CNC(=O)CC2C(=O)NCCN2Cc2ccoc2)cs1` (configuration not stated), with -0.307%; and `CCn1c(SCC(=O)Nc2sc(C)c(C)c2C#N)nnc1C1CC1`, with 4.46%; and `COC(=O)COc1cccc2c(=O)n(CC(=O)NCc3ccccc3)ccc12`, with -12.7%.
Turning to `Cc1ccc(O)c(-c2cc(C(=O)NCc3ccccc3)[nH]n2)c1`, the activation (protection from cell death) is -18.4%.
Then `CCNc1nc(NCC)nc(N/N=C/c2ccc(O)c(OC)c2)n1`, with 22.3%.
Regarding `CCc1cc(CNC(=O)CC2C(=O)NCCN2Cc2ccccc2C(F)(F)F)on1` (configuration not stated), the activation (protection from cell death) was 1.76%.
For the molecule `C=CCNc1nc(N)c(C(=C(C#N)C#N)c2ccccc2)s1`, the activation (protection from cell death) was -6.24%.
For the molecule `COc1cc2nc(Cl)nc(NCCO)c2cc1OC`, the activation (protection from cell death) was -0.0465%.
The same measure for `CC1COc2ccccc2N1S(=O)(=O)c1ccccc1` (configuration not stated): -0.217%.
As for `COc1ccc(Br)cc1C(=O)Nc1cccc(C)c1C`, the activation (protection from cell death) was 0.986%.
Then `C=CCCN(Cc1ccccc1)S(=O)(=O)c1ccccc1Br`, with -2.9%.
Then `Cc1nc2ccccc2nc(=O)c1NNc1ccc([N+](=O)[O-])cc1`, with 3.59%; and `Cc1ccc(S(=O)(=O)NCCc2nnc3ccc(SCc4cccnc4)nn23)cc1`, with -0.101%; and `Cc1cc(C(=O)OCC(=O)Nc2ccc(F)c(F)c2)c(C)o1`, with 3.31%.
Then `O=C(NC(=S)Nc1cccc(-c2ccc(CO)o2)c1)c1cccs1`, with -0.171%; and `COc1cccc(OCCCN2CCCCCC2)c1`, with 1.03%.
Regarding `COc1ccc(CC(=O)NCc2nnc(SCC(=O)Nc3ncc(C)s3)n2C)cc1`, the activation (protection from cell death) was 1.73%.
Regarding `Cc1ccc(CC2S/C(=C(/C#N)C(=O)N3CCOCC3)N(c3ccccc3)C2=O)cc1` (configuration not stated), the activation (protection from cell death) is -0.961%.
The same measure for `COc1ccc(/C(=N\O)c2nccc3cc(OC)c(OC)cc23)cc1OC`: 0.543%.
As for `O=C(C1=C[C@H](c2coc3ccccc3c2=O)C[C@H](OCc2ccc(CO)cc2)O1)N1CCOCC1`, the activation (protection from cell death) is 0.365%.
The same measure for `Cc1ccccc1-n1nc(C)c2c1N=C1C(Cl)=CC(Cl)=CN1C2c1ccc(C(=O)O)cc1` (configuration not stated): 1.37%; for `CCCC1(C(=O)OC)NC(c2ccco2)C2C(=O)N(C)C(=O)C21` (configuration not stated): 0.819%.
On to `O=S(=O)([N-]c1nc2ccccc2nc1-[n+]1ccc(Cc2ccccc2)cc1)c1ccc(Br)s1`, for which the activation (protection from cell death) is -3.84%.
Then `O=c1cc(N2CCCCC2)c(-c2ccccc2)nn1Cc1cccc(F)c1`, with -0.813%.
Then `CC(NC(=S)NNS(=O)(=O)c1ccc(C(C)(C)C)cc1)c1ccccc1` (configuration not stated), with 5.41%; and `COc1ccccc1C(=O)CSc1cccc[n+]1[O-]`, with -0.693%.
For the molecule `Cn1nccc1NC(=O)Nc1ccc(OC(F)(F)F)cc1`, the activation (protection from cell death) was 2.9%.
For the molecule `Oc1ccccc1C=NC1CCCCC1N=Cc1ccccc1O` (configuration not stated), the activation (protection from cell death) is 0.233%.
The same measure for `CCN(CC)c1ccc(C(=O)c2cnc(/N=C/N(C)C)s2)cc1`: 2.87%.
